{"source": "PubChem BioAssay AID540359", "about": "(Broad Institute, 2011)", "note": "Results with a measured potency or affinity are listed apart. The source made the active and inactive calls. No rule for the calls is given here."}
{"molecular_target": "UDP-galactopyranose mutase (Mycobacterium tuberculosis (strain ATCC 25618 / H37Rv)) (UniProt P9WIQ1)", "sequence (P9WIQ1 whole entry, looked up)": "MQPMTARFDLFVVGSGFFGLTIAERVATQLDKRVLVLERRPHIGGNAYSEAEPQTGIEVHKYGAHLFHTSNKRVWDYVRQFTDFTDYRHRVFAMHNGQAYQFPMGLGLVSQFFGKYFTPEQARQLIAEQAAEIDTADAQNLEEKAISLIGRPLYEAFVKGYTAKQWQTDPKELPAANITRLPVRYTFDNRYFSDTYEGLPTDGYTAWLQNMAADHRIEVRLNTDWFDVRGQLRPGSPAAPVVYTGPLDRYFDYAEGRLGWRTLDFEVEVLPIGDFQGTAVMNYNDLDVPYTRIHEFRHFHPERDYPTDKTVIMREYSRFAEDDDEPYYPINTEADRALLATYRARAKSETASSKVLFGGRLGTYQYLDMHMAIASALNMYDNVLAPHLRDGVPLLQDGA", "assay": "Mycobacterium tuberculosis UGM enzyme inhibition, dose response confirmation, purified biochemical assay (AID 540359)", "conditions": "plate reader activity; series mostly up to 50 µM"}
{"compound": "Cc1ccccc1OCCn1cc(C(=S)N2CCCC2)c2ccccc21", "outcome": "inactive"}
{"compound": "CCc1cc(C(=O)c2ccc(C)cc2)c(NC(=O)CCl)s1", "outcome": "inactive"}
{"compound": "CC(N)=Nc1ccc([N+](=O)[O-])cc1", "outcome": "inactive"}
{"compound": "COc1ccc(C(=O)Oc2ccc(Br)cc2C(=S)N2CCOCC2)cc1", "outcome": "inactive"}
{"compound": "COc1ccccc1N1N=C(C(=O)c2ccccc2)C2C(=O)N(c3ccc(Br)cc3)C(=O)C21", "note": "(stereo not drawn)", "outcome": "inactive"}
{"compound": "CC(=O)N1CCN(S(=O)(=O)c2cccc(C(=O)NNC(=O)Cn3nc(C)cc3C)c2)CC1", "outcome": "inactive"}
{"compound": "Cn1cccc1C(=O)NC(=O)COC(=O)CC12CC3CC(CC(Br)(C3)C1)C2", "outcome": "inactive"}
{"compound": "COc1ccc(C(=O)NCC(=O)N2CCN(C(=O)c3ccco3)CC2)cc1[N+](=O)[O-]", "outcome": "inactive"}
{"compound": "CCN(C(=O)COC(=O)c1cc(Cl)ccc1OC)c1c(N)n(Cc2ccccc2)c(=O)[nH]c1=O", "outcome": "inactive"}
{"compound": "COc1cc(OC)cc(C(=O)Nc2cc(C)nn2-c2ccccc2)c1", "outcome": "inactive"}
{"compound": "O=C(Cc1cccs1)Nc1cc(SCCO)cc([N+](=O)[O-])c1", "outcome": "inactive"}
{"compound": "CCc1ccc2c(c1)C(c1ccc([N+](=O)[O-])cc1)=NNC(c1ccc(Br)cc1)=N2", "outcome": "inactive"}
{"compound": "COc1cccc(C(=O)OCC(=O)NCc2ccc3c(c2)OCO3)c1OC", "outcome": "inactive"}
{"compound": "O=C(N=c1ccn(-c2nc3ccccc3nc2NS(=O)(=O)c2ccc(Cl)cc2)cc1)c1cccs1", "outcome": "inactive"}
{"compound": "Cc1cc(C(=O)OCC(=O)Nc2c(Cl)cccc2Cl)c(C)o1", "outcome": "inactive"}
{"compound": "CCN(C(=O)COC(=O)c1ccc(O)cc1O)c1c(N)n(Cc2ccccc2)c(=O)[nH]c1=O", "outcome": "inactive"}
{"compound": "COc1cc(N2CCCC2)c(OC)cc1/C=C(/C#N)c1ccc(Br)cc1", "outcome": "inactive"}
{"compound": "Cc1cc(C)c(S(=O)(=O)n2c([N+](=O)[O-])cnc2C)cc1C", "outcome": "inactive"}
{"compound": "O=C(Nc1ccccc1F)C(=Cc1sc(N2CCOCC2)nc1-c1ccccc1)C(=O)Nc1ccccc1F", "outcome": "inactive"}
{"compound": "Cc1n[nH]c(=O)c2c(NC(=O)CSc3nnc(-c4ccco4)n3C)oc(C)c12", "outcome": "inactive"}
{"compound": "Brc1ccc(/C=N/c2nc3ccccc3n2CCN2CCOCC2)cc1", "outcome": "inactive"}
{"compound": "CCOc1ccc(C(=O)NC(=S)Nc2cccnc2)cc1", "outcome": "inactive"}
{"compound": "COc1ccc(N(CC(=O)N/N=C/c2ccc(-c3ccc([N+](=O)[O-])cc3)o2)S(=O)(=O)c2ccc(C)cc2)cc1", "outcome": "inactive"}
{"compound": "CCN(CC)C(=O)C1c2ccccc2Oc2ccccc21", "outcome": "inactive"}
{"compound": "CCOC(=O)c1cnc2ccc(Cl)cc2c1NCCN(C)C", "outcome": "inactive"}
{"compound": "C=CCn1ccc(=NC=C(C#N)C#N)c2ccccc21", "outcome": "inactive"}
{"compound": "COc1ccc2c(c1)c1nc3ccccc3nc1n2CC(=O)OC(C)C", "outcome": "inactive"}
{"compound": "CC1=Nc2ccccc2/C1=C\\c1nc(-c2ccc(C(F)(F)F)cc2)oc1O", "outcome": "inactive"}
